High-throughput results (PubChem)
Only some compounds are listed: those with a hit (about 3.1% of all), similar ones and a draw of the others.
MEKK2mut PB1 HTS = signal of MEK5 binding to mutant human MEKK2 PB1 domain; percent response, % at 10 µM; bead flow cytometry, Alexa488-MEK5 binding to MEKK2 mutant; hit rate 0.35% among 290,000; in the data active = percent response above about 24%, passing the limit was not always enough
MEKK3 PB1 HTS = MEKK3-MEK5 PB1 interaction, increase or decrease; AID 1529; bead-based flow cytometry, Alexa488-MEK5 binding to MEKK3; actives lie on both sides; 0 = blocked by unlabeled MEK5, 100 = vehicle; hit rate 1.4% among 290,000; binding response (% of control), % at 10 µM;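 active = binding response more than 3 SD above or below the average of its plate-row segment, actives on both sides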;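 also: Alexa488 bead fluorescence after subtracting the streptavidin-only scavenger bead signal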
Target sequence (Q99759 whole entry, looked up): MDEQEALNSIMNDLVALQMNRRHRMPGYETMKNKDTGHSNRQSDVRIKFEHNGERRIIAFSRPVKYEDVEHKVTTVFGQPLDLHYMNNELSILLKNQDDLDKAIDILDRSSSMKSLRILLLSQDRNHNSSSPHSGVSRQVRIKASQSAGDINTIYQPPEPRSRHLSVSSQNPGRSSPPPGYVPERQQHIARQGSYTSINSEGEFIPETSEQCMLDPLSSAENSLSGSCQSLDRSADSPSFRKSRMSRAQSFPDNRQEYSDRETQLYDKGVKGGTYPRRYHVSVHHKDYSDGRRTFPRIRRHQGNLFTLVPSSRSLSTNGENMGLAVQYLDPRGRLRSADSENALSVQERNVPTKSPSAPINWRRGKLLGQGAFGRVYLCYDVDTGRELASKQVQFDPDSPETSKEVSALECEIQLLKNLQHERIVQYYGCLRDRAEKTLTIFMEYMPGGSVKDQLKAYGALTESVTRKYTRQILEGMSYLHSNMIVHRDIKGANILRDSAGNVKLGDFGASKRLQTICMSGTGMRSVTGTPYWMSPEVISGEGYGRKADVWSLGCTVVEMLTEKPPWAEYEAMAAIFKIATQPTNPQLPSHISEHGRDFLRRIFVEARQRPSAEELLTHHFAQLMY
ATG4B inh = blocks human ATG4B protease cleavage of LC3 substrate | ATG4B cleavage of LC3-PLA2, NBD-HPC fluorescence, 1 h | inhibition, % at 8.33 µM | hit rate 0.51% among 340,000 | AID 504462; in the data active = inhibition above about 40%
UBC13 polyUb = inhibitors of human UBC13 polyubiquitin chain formation; P61088; TR-FRET; inhibition, % at 20 µM; hit rate 0.47% among 330,000; in the data active = inhibition above about 45%, passing the limit was not always enough
MEKK2wt PB1 HTS = raises or lowers MEK5 binding to wildtype human MEKK2 PB1 domain; AID 1531; Q9Y2U5; hit rate 1.1% among 290,000; binding response (% of control), % at 10 µM; bead flow cytometry, Alexa488-MEK5 binding to MEKK2 WT; actives lie on both sides; in the data active = binding response below about 67% or above about 130%
PREPL inh = inhibits the human prolyl oligopeptidase-like enzyme | Q4J6C6 | recombinant PREPL, fluorescence polarization activity-based probe | inhibition, % at 5.96 µM | hit rate 0.68% among 320,000 | AID 2751; in the data active = inhibition above about 43%;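 also: 0% = enzyme with DMSO and 100% = wells lacking enzyme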
The depositor's hits bear a star; · = not tested or not shown; ! = a repeat was not active; [ ] = another dose, or the depositor's remark.

SMILES	MEKK2mut PB1 HTS	MEKK3 PB1 HTS	ATG4B inh	UBC13 polyUb	MEKK2wt PB1 HTS	PREPL inh
Cc1[nH]c2ccccc2c1/C=C/C(=O)c1ccccc1	180.0*	150.0*	8.0	-8.0	16.0*	14.6
Cc1[nH]c2ccccc2c1/C=N/NC(=O)c1cccc(Br)c1	64.0*	111.0	-17.9	11.5	42.0*	21.7
O=C(O)c1ccccc1NS(=O)(=O)c1ccc(N/N=C/c2ccc(O)c(O)c2)c([N+](=O)[O-])c1	·	·	39.9	·	·	·
Cc1cc(Br)cc2cn[nH]c12	-28.0	79.0	-4.3	4.4	40.0*	5.3
CC(=O)Nc1ccc(NC(=O)CSc2ncc(C(=O)Nc3ccccc3)c(=O)n2C)cc1	·	·	3.0	69.3*	·	3.5
c1ccc(CNc2nc(-c3ccccc3)nc3ccccc23)cc1	4.0	105.0	8.4	11.3	108.0	-7.6
CC1CN(C(=S)Nc2cccc(Cl)c2Cl)CC(C)O1 (stereo unspecified)	-1.0	101.0	0.3	-0.6	102.0	-4.0
CNc1nn(-c2cccc(Cl)c2)nc1N	8.0	104.0	4.9	-18.3	-1.0*	7.0
Cc1cc(CN2CCN(CC(=O)Nc3cc(Cl)ccc3-n3cncn3)CC2)no1	·	·	-5.8	1.7	·	·
CN1CCN(C2=C(Cl)C(=O)C(c3cnc(N4CCCCC4)s3)=C(Cl)C2=O)CC1	1.0	79.0	2.6	-17.6	94.0	49.7*
COc1ccc2nc(/C(C#N)=C\c3ccc(C(=O)O)cc3)[nH]c2c1	44.0	81.0	-7.1	-6.1	7.0*	-1.8
Cc1ccc2c(c1)c1c(n2CC(O)CNC(C)(C)C)CCCC1 (stereo unspecified)	15.0	116.0	-5.7	·	158.0*	·
O=C1c2ccccc2[C@@H]2C[C@@H](O)[C@H](Nc3ccccc3-c3ccccc3)CCN12	·	·	19.6	·	·	·
COCCn1c(-c2ccc(OC)cc2)cnc1N	-4.0	95.0	-3.4	7.8	-6.0*	17.1
Cc1ccccc1OCC(=O)N1CCN(C(=O)COc2ccccc2C)CC1	0.0	103.0	-5.6	1.5	99.0	17.8
O=C(NC1CCCCC1)N(C1=NCCCCC1)c1ccc(Br)cc1	4.0	106.0	19.5	1.9	15.0*	-2.6
Cc1cccc(N2CCN(C(=O)c3ccc(NC(=O)C4CCCO4)cc3)CC2C)c1 (stereo unspecified)	-17.0	0.0*[inhibitor]	-13.6	8.5	-1.0*[inhibitor]	5.1
CCOC(=O)Cc1csc(NC(=O)CSc2nc(=O)[nH]c3c2CCC3)n1	·	·	4.8	0.1	·	5.5
Cc1cc(-c2csc(NCc3ccccc3)n2)c(C)n1C	1.0	84.0	10.3	·	-10.0*	·
N#CC1(C#N)C(c2ccccc2)OC23CCCCCC2C1(C#N)C(=N)O3 (stereo unspecified)	10.0	102.0	5.8	12.5	113.0	7.2
Cc1c(-c2cc(C(=O)O)c3ccccc3n2)cnn1C	-1.0	101.0	-6.5	12.1	93.0	9.1
CC1CN(c2nc3ccccn3c(=O)c2/C=C(\C#N)S(=O)(=O)c2ccccc2)CC(C)O1 (stereo unspecified)	8.0	103.0	-7.8	-0.1	103.0	-2.6
Cc1cccn2c(=O)c(/C=C(\C#N)C(=O)NCc3ccco3)c(N3CCCCCC3)nc12	-1.0	94.0	24.4	1.4	100.0	6.8
COc1ccccc1N1CCN(C(=O)NCc2cccc(C(F)(F)F)c2)CC1	-4.0	103.0	43.5*	6.1	103.0	2.0
Cc1ccc(-c2nnc(Nc3ccc4c(c3)OCO4)c3ccccc23)cc1S(=O)(=O)NC(C)C	-2.0	94.0	9.3	-3.4	91.0	50.0*
SMILES	MEKK2mut PB1 HTS	MEKK3 PB1 HTS	ATG4B inh	UBC13 polyUb	MEKK2wt PB1 HTS	PREPL inh
CCOC(CNCc1cc(C)c2[nH]c3ccccc3c2c1C)OCC	·	·	-4.1	·	·	·
COc1cccc2c1C(=O)c1c(O)c3c(c(O)c1C2=O)C[C@@](O)(C(=O)CO)C[C@@H]3O[C@H]1C[C@H](N)[C@H](O)[C@H](C)O1	-9.0	47.0*![inhibitor]	-28.1	-267.8	50.0*![inhibitor]	23.6
CCN1CCN(Cc2ccc(NC(=O)c3cc(NC(=O)c4ccc5n[nH]nc5c4)cc(OC)c3)cc2C(F)(F)F)CC1	13.0	113.0	-11.6	12.6	118.0	-26.2
O=C1CC(=O)N(Cc2ccco2)C(=S)N1	12.0	111.0	46.2*	15.5	115.0	11.0
O=C(N/N=C/c1ccco1)C(O)c1ccccc1 (stereo unspecified)	-14.0	101.0	7.7	1.8	103.0	6.9
Cc1ccc(C(=O)Nc2c(C)cc(-c3ccccc3)oc2=O)cc1	-4.0	105.0	-0.1	-8.4	102.0	1.0
COc1ccccc1NS(=O)(=O)c1cc([N+](=O)[O-])ccc1N/N=C/c1c[nH]c2ccccc12	14.0	103.0	32.6	-149.4	-1.0*	3.2
Nc1ccc(Nc2nc(-c3ccncc3)cs2)cc1	1.0	104.0	-2.2	2.2	103.0	43.6*
CC(=O)OCC(=O)C1(O)CCC2C3CCC4=CC(=O)CCC4(C)C3(Cl)C(O)CC21C (stereo unspecified)	·	·	-8.8	·	·	·
CC(=O)N[C@@H]1[C@@H](O)[C@@H]2OC(c3ccccc3)OC[C@H]2O[C@@H]1N=[N+]=[N-] (stereo partly specified)	2.0	106.0	-0.8	-5.1	112.0	-0.3
C(C#CCCCCCCCCC[n+]1ccccc1)#CCCCCCCCCC[n+]1ccccc1	56.0*	112.0	21.4	·	274.0*	28.1
Cc1ccc(OCC(=O)N2CCCCC2C)c([N+](=O)[O-])n1 (stereo unspecified)	·	·	-6.5	-5.8	·	1.3
Cc1cc2cc(CNC(=O)c3ccc4c(c3)OCO4)ccc2[nH]1	-5.0	84.0	-14.8	-11.6	-9.0*	21.8
CC/C=C/C(=O)N1CC2(CC(c3cccc(NC(=O)COc4ccc(Cl)cc4)c3)=NO2)C[C@H]1C(N)=O (stereo partly specified)	1.0	52.0	-16.6	-4.9	58.0	19.9
N#Cc1c(NC(=O)c2ccccc2Cl)n(Cc2ccccc2)c2nc3ccccc3nc12	3.0	95.0	52.3*	·	94.0	11.8
Oc1c(N=Nc2ccccn2)ccc2ccccc12	-14.0	89.0	1.0	-61.2	36.0*	25.7
CC[C@H](C)[C@@H](C(=O)NCCCCCCCCCCC(=O)N1CCN(C(=O)OC(C)(C)C)CC1)n1cc(CCCCN=C(NC(=O)OC(C)(C)C)NC(=O)OC(C)(C)C)nn1	·	·	·	70.9*	·	18.1
S=C(c1cn(Cc2ccc(Br)cc2)c2ccccc12)N1CCOCC1	-4.0	95.0	-4.9	1.4	98.0	49.7*
COc1cc(/C=C2\SC(=Nc3ccc(O)cc3)NC2=O)cc(OC)c1OC	-1.0	104.0	-2.0	12.1	100.0	12.0
CCOc1cccc2cc(C(=O)N3CCc4ccccc43)c(=O)oc12	8.0	100.0	18.8	-0.6	5.0*	16.2
